We go through nine sequences from paper PMC8384837, “Expanding the binding specificity for RNA recognition by a PUF domain”.

What all share (experiment): yeast three-hybrid, YBZ-1, SC-Leu-His + 0.5 mM 3-AT, 4 days
Holding throughout (settings): tags: N-Gal4 AD-HA kept; label: inside an RPR1-promoter hybrid RNA with tandem MS2 sites; ssRNA

One assay has as its target PUM1 PUF domain R5-WWQ (Homo sapiens, UniProt Q14671 828-1176, C1007W;R1008W). In short, it runs like this:
(§1)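 The interaction score is the logarithmic change in variant frequency from input to selection. It uses log2, with a pseudocount of 1 for absent variants, and frequencies came from PCR-amplified, Illumina-sequenced repeat regions. The libraries were Pumilio-1 PUF domains randomized at the three base-contacting residues per repeat, co-expressed with matching RNA elements in strain YBZ-1 (LexA–MS2 coat fusion, HIS3 reporter). Plating lasted four days on SC-Leu (input) or SC-Leu-His + 0.5 mM 3-AT (selection).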

The target in another assay is PUM1 PUF domain R5-EWD (Homo sapiens, UniProt Q14671 828-1176, C1007E;R1008W;Q1011D). The procedure, abridged:
as §1

For a further assay, the target named is PUM1 PUF domain R5-KQW (Homo sapiens, UniProt Q14671 828-1176, C1007K;R1008Q;Q1011W). The procedure, abridged:
as §1

The target in the next assay is PUM1 PUF domain R5-QAR (Homo sapiens, UniProt Q14671 828-1176, C1007Q;R1008A;Q1011R). In short, it runs like this: as §1
In another assay the target is PUM1 PUF domain R8-GWH (Homo sapiens, UniProt Q14671 828-1176, N1122G;Y1123W;Q1126H). The procedure, abridged:
as §1

A further assay deals with T1, PUM1 PUF domain R6-QWL (Homo sapiens, UniProt Q14671 828-1176, N1043Q;Y1044W;Q1047L).
T1 sequence: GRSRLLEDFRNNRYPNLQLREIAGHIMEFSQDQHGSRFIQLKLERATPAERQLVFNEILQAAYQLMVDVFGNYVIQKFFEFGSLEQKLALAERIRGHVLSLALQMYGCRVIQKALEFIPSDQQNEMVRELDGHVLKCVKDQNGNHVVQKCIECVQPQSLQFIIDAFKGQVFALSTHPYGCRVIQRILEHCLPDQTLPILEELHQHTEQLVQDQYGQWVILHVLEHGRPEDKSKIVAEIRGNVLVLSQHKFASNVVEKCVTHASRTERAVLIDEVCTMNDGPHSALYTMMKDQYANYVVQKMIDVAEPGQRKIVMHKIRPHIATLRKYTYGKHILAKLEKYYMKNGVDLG
The procedure, abridged: as §1

The target of another assay is PUM1 PUF domain R1-KWV (Homo sapiens, UniProt Q14671 828-1176, S863K;R864W;Q867V). In short, it runs like this: as §1
The target in a further assay is PUM1 PUF domain R5-PHR (Homo sapiens, UniProt Q14671 828-1176, C1007P;R1008H;Q1011R). The procedure, abridged:
as §1

In the next assay the target is PUM1 PUF domain R4-RMS (Homo sapiens, UniProt Q14671 828-1176, N971R;H972M;Q975S). The procedure, abridged: as §1
In a further assay the target is PUM1 PUF domain R2-RKQ (Homo sapiens, UniProt Q14671 828-1176, N899R;Y900K). In short, it runs like this:
as §1

For “GGCUAGAACUAGUGGAUCCCCCGGCGCCCGGCGGCUCGAGCCCGGGUAAGUGUGAAUAGUCUGCAUGCCGCCGGGCGCCAUGCCUGCAGGUCGACUCUAGAAAACAUG”, the binding signal in the assay with PUM1 PUF domain R5-WWQ was 2.01 log2 enrichment (interaction score); with PUM1 PUF domain R5-EWD, 2.28 log2 enrichment (interaction score). In the case of “GGCUAGAACUAGUGGAUCCCCCGGCGCCCGGCGGCUCGAGCCCGGGUAAGUGUCAAUAGUCUGCAUGCCGCCGGGCGCCAUGCCUGCAGGUCGACUCUAGAAAACAUG”, the binding signal in the assay with PUM1 PUF domain R5-KQW is 4.59 log2 enrichment (interaction score); with PUM1 PUF domain R5-QAR, 4.51 log2 enrichment (interaction score).

Take “GGCUAGAACUAGUGGAUCCCCCGGCGCCCGGCGGCUCGAGCCCGGGUAAGCGUAAAUAGUCUGCAUGCCGCCGGGCGCCAUGCCUGCAGGUCGACUCUAGAAAACAUG”: the binding signal in the assay with PUM1 PUF domain R8-GWH is 3.5 log2 enrichment (interaction score). Regarding “GGCUAGAACUAGUGGAUCCCCCGGCGCCCGGCGGCUCGAGCCCGGGUAAGUGUUAAUAGUCUGCAUGCCGCCGGGCGCCAUGCCUGCAGGUCGACUCUAGAAAACAUG”, the values for the binding signal with PUM1 PUF domain R5-KQW, with PUM1 PUF domain R5-WWQ and in the assay with PUM1 PUF domain R5-QAR were 2.43 log2 enrichment (interaction score), 2.93 log2 enrichment (interaction score) and 3.17 log2 enrichment (interaction score), respectively. Turning to “GGCUAGAACUAGUGGAUCCCCCGGCGCCCGGCGGCUCGAGCCCGGGUAAGUGAAAAUAGUCUGCAUGCCGCCGGGCGCCAUGCCUGCAGGUCGACUCUAGAAAACAUG”, the binding signal in the assay with PUM1 PUF domain R6-QWL was 4.43 log2 enrichment (interaction score). “GGCUAGAACUAGUGGAUCCCCCGGCGCCCGGCGGCUCGAGCCCGGGUAAGUGUAAAUCGUCUGCAUGCCGCCGGGCGCCAUGCCUGCAGGUCGACUCUAGAAAACAUG”: the binding signal with PUM1 PUF domain R1-KWV is 5.68 log2 enrichment (interaction score). Still for that read-out and setting: next, “GGCUAGAACUAGUGGAUCCCCCGGCGCCCGGCGGCUCGAGCCCGGGUAAGUGUAAAUGGUCUGCAUGCCGCCGGGCGCCAUGCCUGCAGGUCGACUCUAGAAAACAUG”: 0.79 log2 enrichment (interaction score). On to “GGCUAGAACUAGUGGAUCCCCCGGCGCCCGGCGGCUCGAGCCCGGGUAAGUGUAAAUAGUCUGCAUGCCGCCGGGCGCCAUGCCUGCAGGUCGACUCUAGAAAACAUG”, for which the binding signal in the assay with PUM1 PUF domain R5-PHR was 2.42 log2 enrichment (interaction score); in the assay with PUM1 PUF domain R4-RMS, 4.65 log2 enrichment (interaction score).

As for “GGCUAGAACUAGUGGAUCCCCCGGCGCCCGGCGGCUCGAGCCCGGGUAAGUGUAAAGAGUCUGCAUGCCGCCGGGCGCCAUGCCUGCAGGUCGACUCUAGAAAACAUG”, the binding signal with PUM1 PUF domain R2-RKQ is 2.92 log2 enrichment (interaction score).
